According to the supplement of paper PMC6555819:

Columns and labels:
Experiment in all cases: PBM binding z-score (relative to random genomic background probes); higher = stronger binding; sequences stand for … in GC…GCGATTGACAGCGTAGAATGAAGG
[1] = test system: PPARg:RXRa DBDmut IVT, anti-RXR (DBD mutation: RXRa K156A/R161A, NR concentration 270 nM, RXRa partner concentration 90 nM)
Outline: (§1)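 Each nuclear receptor dimer, without ligand, was incubated for 1 h on custom Agilent 4×180K protein-binding microarrays. Binding was detected with antibodies against each partner (one per run), and scanned fluorescence was regression-normalized. The binding z-scores are referenced to random human genomic background probes.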

[2] = test system: PPARg:RXRa IVT, anti-PPARg (NR concentration 270 nM, RXRa partner concentration 90 nM)
Outline: as §1

[3] = test system: PPARg DBDmut:RXRa IVT, anti-PPARg (DBD mutation: PPARg1 K132A/R137A, NR concentration 270 nM, RXRa partner concentration 90 nM)
Outline: as §1

[4] = test system: PPARg DBDmut IVT, anti-PPARg (DBD mutation: PPARg1 K132A/R137A, NR concentration 270 nM)
Outline: as §1

[5] = test system: PPARg homodimer (NR concentration 180 nM)
Outline: as §1

[6] = test system: PXR:RXRa (NR concentration 270 nM, RXRa partner concentration 90 nM)
Outline: as §1

[7] = test system: PXR homodimer (NR concentration 270 nM)
Outline: as §1

[8] = test system: RARa:RXR (NR concentration 270 nM, RXRa partner concentration 90 nM)
Outline: as §1

[9] = test system: RARa homodimer (NR concentration 270 nM)
Outline: as §1

[10] = test system: RARb:RXRa (NR concentration 270 nM, RXRa partner concentration 90 nM)
Outline: as §1

Sequence	PBM binding z-score [1]	PBM binding z-score [2]	PBM binding z-score [3]	PBM binding z-score [4]	PBM binding z-score [5]	PBM binding z-score [6]	PBM binding z-score [7]	PBM binding z-score [8]	PBM binding z-score [9]	PBM binding z-score [10]
CTCGAAAGGTCGTTCTCAGGTGAGTATACCAAAC	0.679	1.61	0.926	0.753	2.11	3.62	0.471	4.19	-0.0759	3.71
AGTATGAGGTTACCAAAGATCAGGGAAACGCTTG	1.3	1.52	0.279	0.406	0.714	1.62	0.275	2.21	0.475	2.19
ATCTCTAGGTATCAAGTTCAGTGAAAGAGAGGAC	0.507	1.03	1.04	1.12	0.949	1.05	2.18	0.725	1.18	1.59
TCGAGTAGGTTAGGGGCATACAGAATGGCGTCGA	1.98	1.38	0.000515	-1.13	0.459	0.501	0.171	0.678	-0.124	1.06
GCTGCTAGGCCAGGTTGGTCAGCTAACGGGTACG	-0.104	-0.575	-1.57	-1.24	-1.2	-1.06	-0.918	-0.979	-0.954	0.166
GCAGACAGGTGAAACGCAAGTAACTCAGGGTGGC	0.725	0.495	-0.728	-0.714	-0.578	-0.359	-0.754	-0.0735	-0.461	0.562
GTGACTGGGGCAAAGCAGGTTACCATAAGGTTGG	4.87	5.02	1.15	0.645	0.994	0.926	-0.0315	1.99	-0.0502	1.14
CAAGCTAGGTCACCGGAAGGTCAAAGTCCGCATG	4.7	5.3	0.445	0.749	9.68	6.22	2.44	7.91	3.45	5.53
TAGCCTAGGTCATTCAGGAGCCAGTATAGAAAGC	1.4	2.52	0.758	0.0429	0.878	1.43	-0.343	2.19	-0.28	3.62
GTACCAAGATGAATAGGTCGTTGATGAGTAGGCG	-0.366	-0.096	-0.257	0.255	0.369	-0.0822	0.0588	0.0569	0.21	0.0592
CGTCCCAGGTCATAGGAGGTCAGTGAAGACAGAT	1.76	3.65	0.856	0.281	3.83	6.15	2.57	4.89	2.28	4.5
ACTAGTTGATCAGCTGAGGTCACACACAATTCGG	0.672	2.14	0.806	1.68	2.57	4.97	2.19	4.95	0.417	3.22
TGTCAAAGTTCAAAGGCAACGTAAGTATCCACAC	-0.195	3.82	1.26	1.83	3.71	4.86	2.97	3.97	1.3	4.97
AGAACGAGGGCACGCTGCGTTGATAGCAGAGTAG	4.17	3.95	0.425	-0.427	0.0277	0.123	-0.527	0.344	-0.962	2.52
CCTATTAGTTGACCATAGGGGCAACCGAAGCTCG	0.502	0.611	0.353	-0.128	1.32	0.256	0.563	0.446	1.9	0.983
TCGAGTAGGTTAGGGGCTTTCAGAATGGCGTCGA	2.03	1.11	-0.958	-0.419	0.523	-0.179	-0.00687	-0.485	0.102	0.395
TCGAGTAGGCTAGGGGCATTCAGAATGGCGTCGA	0.831	-0.362	-1.38	-1.61	-0.968	-0.194	-0.983	-0.131	-1	0.171
TCATATAGGGAATACAGGTGAAAGTCGGCATCTA	3.35	2.3	1.03	1.07	1.14	0.862	0.632	1.2	1.4	0.823
CGAACTAGGACATTGACAGGACAGTGAATAGTAA	4.34	3.36	1.39	0.241	0.296	-0.136	0.135	-0.244	-0.0168	0.136
TGAATGAGGTTTTAAGATCAGGGAACGTTGCAAA	-0.427	-0.0166	-0.325	-0.224	0.0827	-0.0619	-0.319	0.152	0.043	-0.198
CCTAGCAGGCCAATCTGGGTTACTCAAGGCTTGA	3.14	3.29	-0.813	-1.24	-0.705	-0.391	-0.895	-0.308	-0.89	0.268
GCGACTGGTGCATCAGCAGGTTACCATAACTTAA	-0.556	-0.572	-1.07	-0.356	-0.496	-0.248	-0.653	-0.046	-1.22	-0.228
CCTACTGGGCCAAGGTTATTGATCAGTCAAAGCA	3.46	3.58	-0.243	-0.723	0.597	0.145	-0.133	0.421	-0.486	0.659
TCATATAGGTAATACAGGTAAAAGTCGGCATCTA	4.07	2.77	1.1	1.94	1.08	0.705	0.364	0.922	1.47	0.572
AGAACGAGGGCACGCTGAGTTGGTAGCAGAGTAG	4.25	3.68	0.349	-0.628	-0.387	0.612	-0.377	0.517	-1.12	2.46
